From PubChem BioAssay (NCI)
Compounds without any hit were thinned out: in the full panel of roughly 79,000, 15% have a hit. A number with no mark means an inactive call. Active and inactive are the calls of the source. No stated cut-off is given here; in the data, active means growth inhibition above about 70%; inactive means the rest.

Assay: NCI Yeast Anticancer Drug Screen. Data for the rad50 strain (AID 155);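 further: 0% = growth of vehicle-only cultures of the same strain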
Conditions: S. cerevisiae rad50 strain growth inhibition; at 50.0 µM; stronger effect = higher value
Method in brief: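 Genetically altered yeast (DNA repair pathway); compound treatment; growth inhibition vs vehicle ctrl.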

First: COc1ccc(-c2nnc(-c3ccc(OC)cc3)nn2)cc1
Second: O=[N+]([O-])c1ccc(-c2ccc(-c3ccccc3)cc2)cc1
The growth inhibition of the first is higher: 1.8% for the first, -1.8% for the second.

Compared with `O=C(O)c1ccc(C(=O)c2ccccc2)c(C(=O)O)c1`, `O=C(c1ccc(Cl)c(Cl)c1)N1CCCCC1` is higher in growth inhibition: -4.05% for the first, -1.25% for the second.

Work on `NC(CCC(=O)NC(CSSCCCCS(=O)O)C(=O)NCC(=O)O)C(=O)O` (stereo unspecified) yielded a growth inhibition of -1.65%.

Assay: NCI Yeast Anticancer Drug Screen. Data for the mec2-1 strain (AID 157)
Conditions: S. cerevisiae mec2-1 strain, at 50.0 µM, stronger effect = higher value
Method in brief: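 Cells of the genetically defined mec2-1 yeast strain are incubated with test compound. Inhibition of growth is calculated against vehicle-treated controls.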

Going from `CC(Oc1ccccc1)C(=O)NNC(=O)OC(C)(C)C` (stereo unspecified) to `COc1ccc(N)c(C(=O)CCNC(C)=O)c1`, the growth inhibition rises from -21.9% to -9.7%.

Compared with `CC(C)=CCc1ccc2c(c1)CCCN2C`, `O=S1(=O)CC(N2CCCCC2)C=C(c2ccccc2)O1` (stereo unspecified) is higher in growth inhibition: -22.1% for the first, 0.25% for the second.

Compared with `O=C(O)C(O)C(O)C(O)C(O)C(O)CO.[NH-]C1CCCCC1[NH-].[Pt+2]` (stereo unspecified), `C=C(C)C#CC(O)(C(=O)OC1CCN(C)CC1)C(C)C` (stereo unspecified) is lower in growth inhibition: 4.4% for the first, -14% for the second.

Going from `COc1ccc(NC(=O)CC(=O)N/N=C(/C)c2cc3cc(N=Nc4ccccc4Cl)ccc3oc2=O)cc1` to `O=C(Nc1ccccc1Cl)c1ccccc1O`, the growth inhibition falls from 14.2% to -8.7%.

First: Cc1cc(C[C@H]2O[C@@H]3OC(C)(C)O[C@@H]3[C@H]3OC(C)(C)O[C@H]32)c2ccccc2n1
Second: Cc1cc2sc(C)[n+](CCCOS(=O)(=O)[O-])c2cc1C
The growth inhibition of the first is higher: 12% for the first, -23.9% for the second.

In the case of `O=[N+]([O-])c1ccc(-c2nnn(Cc3ccco3)c2N2CCCCC2)cc1`, the growth inhibition is reported as 70.7% (active).
